# Test results as given in PubChem BioAssay (EPA / NIEHS).
# Inconclusive results are not listed. Active and inactive are the calls of the source. The calls were made as follows, unless noted: active = hit-call score of the fitted dose curve at least 0.9, where 1 is the maximum; inconclusive = response in the unintended direction; inactive = score below 0.9.
# Legend:
# [1] = ATG_M_19_TRANS: Attagene TRANS-FACTORIAL HepG2 Assay for M19 Transcription Factor (Internal Marker) (AID 2282974); settings: HepG2 Attagene TRANS-FACTORIAL M19 internal marker reporter
# Method in brief: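 Fluorescence of 6-FAM-labelled reporter cDNA fragments, separated by capillary electrophoresis, served as the readout. These derived from HepG2 cells carrying transfected GAL4-UAS reporter units after 24 h dosing, with DMSO as negative control.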
# [2] = molecular target: Glucocorticoid receptor (Homo sapiens) (UniProt P04150); assay: ATG_GR_TRANS: Attagene TRANS-FACTORIAL HepG2 Assay for human Glucocorticoid Receptor (GR) (AID 2282978); settings: HepG2 Attagene TRANS GR reporter, mRNA transcription;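 also: activators score as hits since higher reporter transcript over DMSO is fitted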
# Sequence of Glucocorticoid receptor (Homo sapiens) (P04150 whole entry, looked up, the tested form may be a part): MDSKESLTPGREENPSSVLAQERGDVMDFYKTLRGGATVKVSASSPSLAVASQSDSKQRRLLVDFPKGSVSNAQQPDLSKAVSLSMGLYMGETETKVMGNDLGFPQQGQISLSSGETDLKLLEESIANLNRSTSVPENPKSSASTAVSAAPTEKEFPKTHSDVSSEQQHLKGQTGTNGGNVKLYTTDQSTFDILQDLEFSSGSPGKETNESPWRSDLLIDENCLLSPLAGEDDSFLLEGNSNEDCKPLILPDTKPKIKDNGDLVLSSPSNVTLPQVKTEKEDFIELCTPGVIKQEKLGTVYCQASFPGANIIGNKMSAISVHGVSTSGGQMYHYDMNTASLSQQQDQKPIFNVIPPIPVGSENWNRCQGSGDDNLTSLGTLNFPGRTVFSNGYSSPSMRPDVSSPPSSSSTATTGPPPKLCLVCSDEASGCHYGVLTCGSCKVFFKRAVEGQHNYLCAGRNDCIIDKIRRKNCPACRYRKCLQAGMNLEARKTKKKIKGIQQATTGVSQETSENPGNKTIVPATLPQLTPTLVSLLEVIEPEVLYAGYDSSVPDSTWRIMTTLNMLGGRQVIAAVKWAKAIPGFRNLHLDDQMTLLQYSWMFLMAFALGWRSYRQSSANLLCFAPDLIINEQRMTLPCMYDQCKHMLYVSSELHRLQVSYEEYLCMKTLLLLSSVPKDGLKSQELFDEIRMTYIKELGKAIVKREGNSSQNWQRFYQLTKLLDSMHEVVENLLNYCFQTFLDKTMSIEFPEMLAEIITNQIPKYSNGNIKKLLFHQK
# Method in brief: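 Fluorescent capillary-electrophoresis quantitation of reporter mRNA is the readout, taken 24 h after dosing human HepG2 cells carrying transiently transfected GAL4-UAS reporter units activated by chimeric NR-GAL4 fusions; activity scored as induction over DMSO.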
# [3] = molecular target: Oxysterols receptor LXR-alpha (Homo sapiens) (UniProt Q13133); assay: ATG_LXRa_TRANS: Attagene TRANS-FACTORIAL HepG2 Assay for human Liver X Receptor alpha (LXRa) (AID 2282980); settings: HepG2 Attagene TRANS reporter, LXRa transactivation
# Sequence of Oxysterols receptor LXR-alpha (Homo sapiens) (Q13133 whole entry, looked up, the tested form may be a part): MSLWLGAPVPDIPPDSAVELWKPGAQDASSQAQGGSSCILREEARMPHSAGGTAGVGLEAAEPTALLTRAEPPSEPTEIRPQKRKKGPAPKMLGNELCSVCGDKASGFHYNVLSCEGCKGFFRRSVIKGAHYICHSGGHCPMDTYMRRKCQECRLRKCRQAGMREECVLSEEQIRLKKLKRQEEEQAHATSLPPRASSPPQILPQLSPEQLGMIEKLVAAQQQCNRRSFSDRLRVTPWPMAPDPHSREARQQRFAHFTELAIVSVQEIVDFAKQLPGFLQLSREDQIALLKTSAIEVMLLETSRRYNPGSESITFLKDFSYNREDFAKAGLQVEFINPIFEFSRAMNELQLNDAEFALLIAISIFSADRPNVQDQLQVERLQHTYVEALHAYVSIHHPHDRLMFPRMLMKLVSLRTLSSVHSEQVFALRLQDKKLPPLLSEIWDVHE
# Method in brief: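 HepG2 cells transiently transfected with GAL4-UAS reporter units for chimeric NR-Gal4 proteins, exposed to chemicals for 24 h. Reporter mRNA quantified by RT-PCR and capillary electrophoresis; gain of signal fitted relative to DMSO.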
# [4] = molecular target: Oxysterols receptor LXR-beta (Homo sapiens) (UniProt P55055); assay: ATG_LXRb_TRANS: Attagene TRANS-FACTORIAL HepG2 Assay for human Liver X Receptor beta (LXRb) (AID 2282981); settings: HepG2 Attagene TRANS GAL4-LXRb reporter, mRNA
# Sequence of Oxysterols receptor LXR-beta (Homo sapiens) (P55055 whole entry, looked up, the tested form may be a part): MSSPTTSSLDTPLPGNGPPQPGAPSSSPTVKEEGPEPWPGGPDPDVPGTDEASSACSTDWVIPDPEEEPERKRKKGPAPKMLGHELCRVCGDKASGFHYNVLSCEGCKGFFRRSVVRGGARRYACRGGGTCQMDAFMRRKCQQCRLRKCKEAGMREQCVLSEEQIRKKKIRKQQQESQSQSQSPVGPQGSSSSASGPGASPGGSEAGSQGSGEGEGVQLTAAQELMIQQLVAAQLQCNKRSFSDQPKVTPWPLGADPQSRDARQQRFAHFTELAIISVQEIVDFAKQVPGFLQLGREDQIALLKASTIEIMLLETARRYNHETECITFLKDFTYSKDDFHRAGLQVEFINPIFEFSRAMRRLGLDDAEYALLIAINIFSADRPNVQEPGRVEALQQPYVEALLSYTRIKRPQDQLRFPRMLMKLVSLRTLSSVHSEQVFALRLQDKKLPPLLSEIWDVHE
# Method in brief: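 Readout: fluorescent reporter mRNA fragments resolved by capillary electrophoresis after RT-PCR. System: transiently transfected human HepG2, exogenous LXRb-Gal4 chimera driving GAL4-UAS reporter, 24 h dosing. Activity fitted upward against DMSO baseline.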
# [5] = molecular target: human Peroxisome Proliferator-activated Receptor delta (PPARd), PPARD (gene 5467) (UniProt Q03181); assay: ATG_PPARd_TRANS: Attagene TRANS-FACTORIAL HepG2 Assay for human Peroxisome Proliferator-activated Receptor delta (PPARd) (AID 2283002)
# Sequence of human Peroxisome Proliferator-activated Receptor delta (PPARd), PPARD (gene 5467) (Q03181 whole entry, looked up, the tested form may be a part): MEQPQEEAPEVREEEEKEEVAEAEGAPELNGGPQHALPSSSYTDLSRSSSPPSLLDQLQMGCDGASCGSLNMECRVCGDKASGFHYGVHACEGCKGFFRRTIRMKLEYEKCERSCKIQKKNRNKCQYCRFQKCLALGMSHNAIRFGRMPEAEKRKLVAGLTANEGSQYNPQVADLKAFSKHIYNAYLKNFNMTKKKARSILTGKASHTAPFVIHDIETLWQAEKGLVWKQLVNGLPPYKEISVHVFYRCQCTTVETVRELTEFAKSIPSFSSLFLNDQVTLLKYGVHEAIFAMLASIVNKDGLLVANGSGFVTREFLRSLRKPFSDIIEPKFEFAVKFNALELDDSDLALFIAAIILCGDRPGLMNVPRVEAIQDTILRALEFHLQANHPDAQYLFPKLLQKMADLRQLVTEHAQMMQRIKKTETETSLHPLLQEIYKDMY
# Method in brief: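 Fluorescence from capillary electrophoresis of labelled RT-PCR reporter fragments gives the signal; DMSO sets baseline. Cells: HepG2 transiently carrying GAL4-UAS reporter units plus chimeric nuclear receptor-Gal4 proteins, exposed to chemicals for 24 h.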
# [6] = molecular target: human RAR-related Orphan Receptor beta (RORb), RORB (gene 6096) (UniProt Q92753); assay: ATG_RORb_TRANS: Attagene TRANS-FACTORIAL HepG2 Assay for human RAR-related Orphan Receptor beta (RORb) (AID 2283010)
# Sequence of human RAR-related Orphan Receptor beta (RORb), RORB (gene 6096) (Q92753 whole entry, looked up, the tested form may be a part): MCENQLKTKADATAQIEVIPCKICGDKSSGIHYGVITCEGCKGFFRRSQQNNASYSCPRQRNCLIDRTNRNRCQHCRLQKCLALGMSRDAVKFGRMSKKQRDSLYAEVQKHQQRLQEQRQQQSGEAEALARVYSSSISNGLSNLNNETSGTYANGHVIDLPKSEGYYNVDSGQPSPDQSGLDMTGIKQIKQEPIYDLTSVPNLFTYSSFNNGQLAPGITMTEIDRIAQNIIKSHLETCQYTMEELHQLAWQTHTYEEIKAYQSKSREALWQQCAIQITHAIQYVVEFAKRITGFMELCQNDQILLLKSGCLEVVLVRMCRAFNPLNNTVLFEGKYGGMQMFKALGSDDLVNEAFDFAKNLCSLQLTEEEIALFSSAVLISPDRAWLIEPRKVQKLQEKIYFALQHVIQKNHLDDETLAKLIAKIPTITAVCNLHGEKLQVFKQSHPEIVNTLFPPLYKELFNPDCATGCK
# Method in brief: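 Multiplexed transcription-factor reporter assay: HepG2 cells transiently carrying NR-Gal4/GAL4-UAS constructs, 24 h treatment, mRNA quantified by RT-PCR plus capillary electrophoresis fluorescence; activity scored as induction over DMSO.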
# [7] = molecular target: human RAR-related Orphan Receptor gamma (RORg), RORC (gene 6097) (UniProt P51449); assay: ATG_RORg_TRANS: Attagene TRANS-FACTORIAL HepG2 Assay for human RAR-related Orphan Receptor gamma (RORg) (AID 2283011)
# Method in brief: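 HepG2 cells transiently transfected with GAL4-UAS reporter units and chimeric RORg-Gal4 construct; after 24 h chemical exposure, reporter mRNA measured by RT-PCR with fluorescent capillary electrophoresis, gain of signal fitted against DMSO.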
# [8] = molecular target: human Vitamin D Receptor (VDR), VDR (gene 7421) (UniProt P11473); assay: ATG_VDR_TRANS: Attagene TRANS-FACTORIAL HepG2 Assay for human Vitamin D Receptor (VDR) (AID 2283022)
# Sequence of human Vitamin D Receptor (VDR), VDR (gene 7421) (P11473 whole entry, looked up, the tested form may be a part): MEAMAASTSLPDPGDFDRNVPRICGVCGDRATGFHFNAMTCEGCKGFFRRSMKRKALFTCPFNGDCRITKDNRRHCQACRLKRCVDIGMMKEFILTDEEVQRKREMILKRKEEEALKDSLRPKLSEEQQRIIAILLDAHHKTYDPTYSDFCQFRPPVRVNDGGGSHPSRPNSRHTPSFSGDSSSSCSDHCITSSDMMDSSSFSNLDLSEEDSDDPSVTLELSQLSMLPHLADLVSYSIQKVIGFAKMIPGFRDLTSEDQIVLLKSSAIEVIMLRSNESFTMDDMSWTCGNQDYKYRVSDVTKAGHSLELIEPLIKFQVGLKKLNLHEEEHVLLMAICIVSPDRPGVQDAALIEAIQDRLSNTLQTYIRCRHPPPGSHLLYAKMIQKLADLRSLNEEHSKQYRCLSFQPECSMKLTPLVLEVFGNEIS
# Method in brief: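 HepG2 cells were transiently transfected with GAL4-UAS reporter units and a chimeric VDR-Gal4 construct, then dosed for 24 hours. Reporter mRNA was quantified by RT-PCR, fluorescent labeling, HpaI digestion and capillary electrophoresis; gain of signal analysed vs DMSO.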
# [9] = ATG_XTT_Cytotoxicity: Cytotoxicity Assessment in the Attagene TRANS-FACTORIAL HepG2 Assay (AID 2283584)
# Method in brief: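 HepG2 cells transiently transfected with GAL4-UAS multiple reporter units, dosed 24 h; cytotoxicity read by XTT as loss of signal versus DMSO baseline.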
# [10] = molecular target: human Thyroid Receptor alpha (THRa1), THRA (gene 7067) (UniProt P10827); assay: ATG_THRa1_TRANS: Attagene TRANS-FACTORIAL HepG2 Assay for human Thyroid Receptor alpha (THRa1) (AID 2283014)
# Sequence of human Thyroid Receptor alpha (THRa1), THRA (gene 7067) (P10827 whole entry, looked up, the tested form may be a part): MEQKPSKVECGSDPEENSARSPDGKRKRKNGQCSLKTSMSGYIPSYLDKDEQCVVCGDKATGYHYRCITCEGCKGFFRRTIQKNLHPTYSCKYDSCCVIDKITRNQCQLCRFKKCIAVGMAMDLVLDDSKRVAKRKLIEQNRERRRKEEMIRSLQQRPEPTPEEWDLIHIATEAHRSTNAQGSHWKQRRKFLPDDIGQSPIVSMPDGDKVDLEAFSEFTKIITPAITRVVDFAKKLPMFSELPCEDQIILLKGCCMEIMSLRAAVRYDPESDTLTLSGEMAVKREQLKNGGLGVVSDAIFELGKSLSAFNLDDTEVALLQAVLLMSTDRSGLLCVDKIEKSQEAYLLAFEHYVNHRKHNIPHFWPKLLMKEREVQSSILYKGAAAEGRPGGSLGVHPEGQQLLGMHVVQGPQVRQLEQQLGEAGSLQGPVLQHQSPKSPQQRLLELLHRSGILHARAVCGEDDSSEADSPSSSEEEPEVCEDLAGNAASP
# Method in brief: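 HepG2 cells transiently transfected with chimeric NR-Gal4 and GAL4-UAS reporter units, dosed 24 h. Reporter mRNA quantified by RT-PCR, fluorescent labeling, HpaI digestion and capillary electrophoresis; gain-of-signal fit versus DMSO.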
# [11] = TOX21_p53_BLA_p4_viability: Viability Assessment in the Tox21 HCT-116 p53 Agonism Beta-lactamase Assay, Phase 4 (AID 2283597);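 also: hits lower the luminescence signal meaning cytotoxicity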
# Method in brief: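 4000 HCT116 cells per well; 5 h attachment; compounds from DMSO, 217-fold dilution; 16 h at 37C. Then CCF4-AM, 2 h RT, followed by CellTiter-Glo, 30 min RT, luminescence. Decrease = cytotoxicity.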
# [12] = molecular target: Bile acid receptor (Homo sapiens) (UniProt Q96RI1); assay: ATG_IR1_CIS: Attagene CIS-FACTORIAL HepG2 Assay for human Nuclear Receptor Subfamily 1 Group H Member 4 (NR1H4), IR1 submotif (AID 2282946; active = hit-call score of the fitted dose curve at least 0.9, where 1 is the maximum; inactive = score below 0.9); settings: IR1 reporter transcription, actives raise or lower the signal
# Sequence of Bile acid receptor (Homo sapiens) (Q96RI1 whole entry, looked up, the tested form may be a part): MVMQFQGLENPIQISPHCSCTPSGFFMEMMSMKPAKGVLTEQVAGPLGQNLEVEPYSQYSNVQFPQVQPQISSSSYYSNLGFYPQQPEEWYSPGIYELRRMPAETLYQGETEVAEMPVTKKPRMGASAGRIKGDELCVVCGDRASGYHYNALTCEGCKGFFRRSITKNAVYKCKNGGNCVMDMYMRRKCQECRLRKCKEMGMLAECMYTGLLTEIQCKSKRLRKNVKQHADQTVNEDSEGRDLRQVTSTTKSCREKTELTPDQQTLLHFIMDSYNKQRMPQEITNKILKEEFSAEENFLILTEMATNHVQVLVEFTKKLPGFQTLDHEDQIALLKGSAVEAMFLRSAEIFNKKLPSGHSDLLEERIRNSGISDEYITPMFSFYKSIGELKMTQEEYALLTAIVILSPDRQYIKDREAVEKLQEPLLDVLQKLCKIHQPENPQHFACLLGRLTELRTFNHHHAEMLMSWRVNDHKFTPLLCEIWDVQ
# Method in brief: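 Fluorescence of capillary-separated, HpaI-digested RT-PCR reporter products gave IR1-element mRNA induction in HepG2 cells 24 h after dosing. Endogenous transcription factors drove the cis-regulated reporters; activity was fitted bidirectionally against DMSO.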
# [13] = ATG_GAL4_TRANS: Attagene TRANS-FACTORIAL HepG2 Assay for GAL4 (Internal Marker) (AID 2282976); settings: HepG2 Attagene TRANS GAL4 internal marker reporter
# Method in brief: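 Background-control readout: GAL4-UAS reporter transcript in transiently transfected HepG2 cells after 24 h compound exposure. Measured by RT-PCR, 6-FAM primer extension, HpaI digest and capillary electrophoresis; gain-of-signal fit versus DMSO.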
# [14] = molecular target: Bile acid receptor (Homo sapiens) (UniProt Q96RI1); assay: ATG_FXR_TRANS: Attagene TRANS-FACTORIAL HepG2 Assay for Farnesoid X Receptor (FXR) (AID 2282979); settings: HepG2 Attagene TRANS FXR-GAL4 reporter transcription;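 also: hits raise reporter mRNA above DMSO so AC50 marks FXR activation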
# Method in brief: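 HepG2 cells were transiently transfected with GAL4-UAS reporters driven by chimeric NR-Gal4 proteins and dosed for 24 h. Reporter mRNA was quantified by RT-PCR, fluorescent labelling, HpaI digestion and capillary electrophoresis, with gain of signal scored versus DMSO.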
# [15] = ACEA_ER_AUC_viability: ACEA Biosciences xCELLigence Real-Time Cell Analysis on Estrogen Receptor Agonism for Viability (AID 2283782);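 also: hit means loss of impedance signal meaning reduced cell growth or viability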
# Method in brief: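 Read-out: real-time electrical impedance (RT-CES) area under curve, loss of signal taken as reduced viability, normalized to DMSO baseline. T-47D cells, charcoal-stripped serum medium, compounds up to 100 uM final, continuous exposure, 80 h.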
# [16] = molecular target: Nuclear receptor subfamily 1 group I member 2 (Homo sapiens) (UniProt O75469); assay: ATG_PXR_TRANS: Attagene TRANS-FACTORIAL HepG2 Assay for human Pregnane X Receptor (PXR) (AID 2283008)
# Sequence of Nuclear receptor subfamily 1 group I member 2 (Homo sapiens) (O75469 whole entry, looked up, the tested form may be a part): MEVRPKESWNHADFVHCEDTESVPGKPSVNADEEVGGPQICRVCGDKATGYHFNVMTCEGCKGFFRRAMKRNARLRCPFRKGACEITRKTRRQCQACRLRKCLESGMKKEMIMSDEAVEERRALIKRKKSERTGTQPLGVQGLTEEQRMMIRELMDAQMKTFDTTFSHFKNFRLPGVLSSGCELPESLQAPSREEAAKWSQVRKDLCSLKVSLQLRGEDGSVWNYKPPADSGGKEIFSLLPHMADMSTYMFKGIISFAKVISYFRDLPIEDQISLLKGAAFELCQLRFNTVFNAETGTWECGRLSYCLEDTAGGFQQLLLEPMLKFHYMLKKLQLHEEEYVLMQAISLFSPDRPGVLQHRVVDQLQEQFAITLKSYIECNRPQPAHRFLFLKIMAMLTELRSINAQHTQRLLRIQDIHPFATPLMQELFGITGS
# Method in brief: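 HepG2 transfected (FuGene 6) with GAL4-UAS reporter units + PXR-Gal4 chimera; dosed 24 h. Total RNA → oligo(dT) RT → PCR → 6-FAM primer extension → HpaI cut → CE. Gain-of-signal vs DMSO.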
# [17] = molecular target: Peroxisome proliferator-activated receptor gamma (Homo sapiens) (UniProt P37231); assay: ATG_PPARg_TRANS: Attagene TRANS-FACTORIAL HepG2 Assay for human Peroxisome Proliferator-activated Receptor-gamma (PPARg) (AID 2283007)
# Sequence of Peroxisome proliferator-activated receptor gamma (Homo sapiens) (P37231 whole entry, looked up, the tested form may be a part): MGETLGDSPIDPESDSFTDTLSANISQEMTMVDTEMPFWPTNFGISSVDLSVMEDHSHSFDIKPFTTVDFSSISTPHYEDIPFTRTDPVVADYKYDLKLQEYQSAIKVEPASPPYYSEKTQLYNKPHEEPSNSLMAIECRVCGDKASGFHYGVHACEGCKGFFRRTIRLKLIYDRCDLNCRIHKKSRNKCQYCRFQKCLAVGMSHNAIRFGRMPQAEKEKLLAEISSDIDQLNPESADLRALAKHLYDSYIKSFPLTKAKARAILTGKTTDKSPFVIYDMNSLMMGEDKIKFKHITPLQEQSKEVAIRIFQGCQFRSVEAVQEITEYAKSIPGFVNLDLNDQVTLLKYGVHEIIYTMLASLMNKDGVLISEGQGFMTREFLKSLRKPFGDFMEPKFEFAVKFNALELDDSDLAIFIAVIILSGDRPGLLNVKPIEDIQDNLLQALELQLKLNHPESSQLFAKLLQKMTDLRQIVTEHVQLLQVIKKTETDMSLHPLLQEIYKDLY
# Method in brief: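 Transient transfection of HepG2 with GAL4-UAS-driven reporter units; chemical dosing 24 h; total RNA → oligo(dT) RT → PCR with reporter primers → 6-FAM primer extension → HpaI digest 2 h 37 C → capillary electrophoresis. Positive direction vs DMSO.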
# [18] = CCTE_Harrill_HTTr_Viability_MCF7: CCTE's 6-hour Cell Viability Assessment for the High-Throughput Transcriptomics (HTTr) Platform, in MCF-7 cells cultured in DMEM + 10% fetal bovine serum, Harrill Lab (AID 2284010; active = hit-call score of the fitted dose curve at least 0.9, where 1 is the maximum; inactive = score below 0.9)
# Method in brief: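 Eight-point concentration series, six-hour exposure. Propidium iodide exclusion imaged to assess membrane integrity as a cytotoxicity readout; bidirectional fitting was done with DMSO as negative control and activity baseline.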
# [19] = CCTE_Harrill_HTTr_Apoptosis_MCF7: CCTE's 6-hour Apoptosis Assessment for the High-Throughput Transcriptomics (HTTr) Platform, in MCF-7 cells cultured in DMEM + 10% fetal bovine serum, Harrill Lab (AID 2284011; active = hit-call score of the fitted dose curve at least 0.9, where 1 is the maximum; inactive = score below 0.9)
# Method in brief: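 MCF-7 cells in DMEM + 10% FBS exposed 6 h to chemicals over an eight-point dilution series. Caspase-3/7 activation imaged by high-content CellEvent Green staining; fitted bidirectionally versus DMSO.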
# [20] = TOX21_p53_BLA_p3_viability: Viability Assessment in the Tox21 HCT-116 p53 Agonism Beta-lactamase Assay, Phase 3 (AID 2283593);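 also: cells exposed to compound for 16 h before reading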
# Method in brief: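 HCT116 cells, 4000/well, dosed 5 h after plating by pin transfer (217-fold dilution from DMSO stock) and incubated 16 h at 37C, 5% CO2. Viability read as ATP luminescence with CellTiter-Glo after 30 min at room temperature.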
smiles,measurement,setting,value
OCCc1ccccn1,outcome,[1],inactive
same,outcome,[2],inactive
same,outcome,[3],inactive
same,outcome,[4],inactive
same,outcome,[5],inactive
same,outcome,[6],inactive
same,outcome,[7],inactive
same,outcome,[8],inactive
same,outcome,[9],inactive
CCC(C)C1N=C(C)C(C)S1 (configuration not stated),outcome,[2],inactive
same,outcome,[3],inactive
same,outcome,[4],inactive
same,outcome,[5],inactive
same,outcome,[10],inactive
same,outcome,[11],inactive
CCO[Si](CCCN)(OCC)OCC,outcome,[12],inactive
same,outcome,[1],inactive
same,outcome,[13],inactive
same,outcome,[2],inactive
same,outcome,[14],inactive
same,outcome,[3],inactive
same,outcome,[4],inactive
same,outcome,[5],inactive
same,outcome,[6],inactive
same,outcome,[11],inactive
same,outcome,[15],inactive
CCC(C)(CCC(C)C)C(=O)O (configuration not stated),outcome,[1],inactive
same,outcome,[5],inactive
same,outcome,[16],inactive
same,outcome,[6],inactive
same,outcome,[7],inactive
same,outcome,[8],inactive
same,outcome,[9],inactive
same,outcome,[15],inactive
Cc1cccnc1,outcome,[1],inactive
same,outcome,[13],inactive
same,outcome,[3],inactive
same,outcome,[4],inactive
same,outcome,[17],inactive
same,outcome,[6],inactive
same,outcome,[10],inactive
same,outcome,[18],inactive
same,outcome,[19],inactive
CC/C=C/CCO,outcome,[12],inactive
same,outcome,[14],inactive
same,outcome,[3],inactive
same,outcome,[16],inactive
same,outcome,[7],inactive
same,outcome,[10],inactive
same,outcome,[8],inactive
same,outcome,[9],inactive
same,outcome,[11],inactive
CCC(C)=NO,outcome,[1],inactive
same,outcome,[2],inactive
same,outcome,[4],inactive
same,outcome,[7],inactive
same,outcome,[10],inactive
same,outcome,[8],inactive
same,outcome,[20],inactive
same,outcome,[15],inactive
same,outcome,[18],inactive
same,outcome,[19],inactive
CCC(C)NC(N)=O (configuration not stated),outcome,[3],inactive
same,outcome,[6],inactive
same,outcome,[7],inactive
same,outcome,[11],inactive
same,AC50,[15],50 µM (active)
CC[N+](CC)(CC(=O)Nc1c(C)cccc1C)Cc1ccccc1 (tested in a mixture with another compound),outcome,[16],inactive
same,outcome,[6],inactive
same,outcome,[18],inactive
same,outcome,[19],inactive
Brc1ccc(Oc2ccc(Br)cc2)cc1,outcome,[1],inactive
same,outcome,[3],inactive
same,outcome,[5],inactive
same,outcome,[7],inactive
same,outcome,[10],inactive
same,outcome,[8],inactive
same,outcome,[20],inactive
same,outcome,[11],inactive
same,AC50,[15],65.4 µM (active)
same,outcome,[18],inactive
same,outcome,[19],inactive
CC(O)(P(=O)(O)O)P(=O)(O)O,outcome,[13],inactive
same,outcome,[3],inactive
same,outcome,[10],inactive
OCCOCCOCCOCCOCCO,outcome,[4],inactive
same,outcome,[5],inactive
same,outcome,[17],inactive
same,outcome,[6],inactive
same,outcome,[7],inactive
same,outcome,[10],inactive
same,outcome,[20],inactive
same,outcome,[11],inactive
CC(C)CC(=O)CC(C)C,outcome,[16],inactive
same,outcome,[6],inactive
same,outcome,[7],inactive
same,outcome,[8],inactive
same,outcome,[9],inactive
same,outcome,[11],inactive
same,outcome,[18],inactive
same,outcome,[19],inactive
O=C(O)c1ccccc1C(=O)O,outcome,[13],inactive
same,outcome,[2],inactive
same,outcome,[4],inactive
same,outcome,[5],inactive
same,outcome,[7],inactive
same,outcome,[10],inactive
same,outcome,[9],inactive
same,outcome,[20],inactive
same,outcome,[11],inactive
same,outcome,[15],inactive
CCCCCCCCCCCCCCCCCC[N+](C)(C)C,AC50,[12],45.2 µM (active)
same,AC50,[2],11.8 µM (active)
same,AC50,[14],15.9 µM (active)
same,outcome,[3],inactive
same,outcome,[4],inactive
same,outcome,[5],inactive
same,AC50,[17],32.7 µM (active)
same,outcome,[8],inactive
same,outcome,[9],inactive
same,AC50,[20],46.2 µM (active)
same,AC50,[11],65.7 µM (active)
